The list is not random: actives were taken first. Their share in the collection is about 19%.
IL-1B inflam inh – blocks inflammasome-driven IL-1 beta release | THP-1 LPS/ATP IL-1B secretion, AlphaLISA, 16 h; stronger effect = lower value | AID 743279 | hit rate 4.7% among 360,000 | activity change, % at 57.5 µM; in the data active means activity change below about -50%; inconclusive means mostly about -30% to -49%
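THP-1 cells pretreated 1 hr with compounds (up to 57.5 uM final), then stimulated with LPS (250 ng/mL final) plus ATP (1.25 mM final); secreted IL-1B measured by AlphaLISA after 16 hr, decreased signal indicating inhibition.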
HT1080 IDH1KD tx – HT-1080 IDH1 knockdown cell toxicity (counter line); HT-1080 IDH1 knockdown viability, ATP luminescence, 48 h; Potency, µM (top dose mostly 46.1 µM), without a hit: at the highest dose activity, negative = toxicity, actives largely listed as cytotoxic; hit rate 2% among 360,000;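 further: potency means the concentration at half of the fitted maximal effect; 0% = DMSO wells and -100% = cell-free medium wells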
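% activity derives from luminescence (CellTiter-Glo), normalised to DMSO and no-cell wells. HT-1080-IDH1KD cells, 750/well, had 48 h compound exposure at 37 °C.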
HT1080NT lethal – kills 2HG-producing HT-1080-NT fibrosarcoma cells | hit rate 1.6% among 360,000 | Potency, µM (doses to about 46.1 µM), inactives show top-dose activity, negative = less viability, hits mostly cytotoxic | HT-1080-NT fibrosarcoma viability, CellTiter-Glo ATP luminescence, 48 h | AID 686970;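 further: NT is the 2HG producing partner of a matched IDH1 knockdown line; potency means the concentration at half of the fitted maximal effect; 0% = DMSO-treated cells and -100% = media-only wells without cells; nearly all actives have a fitted effect of over 55% in size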
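Read-out is CellTiter-Glo luminescence after 10 minutes at room temperature, following 48 hours' compound treatment of HT-1080-NT cells (750 cells/well, RPMI, 5% FBS, 37 degrees C).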
ELG1 DNA repair – inhibitors of ELG1-dependent DNA repair in HEK293T cells; HEK293T ELG1-luciferase reporter, luminescence, 16 h; DNA damage induced by 5-fluorouridine; hit rate 2.3% among 330,000; AID 504467; Potency, µM (top dose mostly 46.1 µM), for the others: at the highest dose activity change, negative = inhibition, most hits filed as inhibitors; further: potency means the concentration at half of the fitted maximal effect; nearly all actives have a fitted effect of over 55% in size
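Cells (2,000 per well) received 5-fluorouridine plus test compound or DMSO and were incubated 16 hr at 37 °C, 5% CO2. Luciferase activity was read by luminescence 30 min after ONE-Glo addition; signal suppression marked inhibition of damage-induced ELG1 function.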
DT40 TDP1 no CPT – qHTS for Inhibitors of human tyrosyl-DNA phosphodiesterase 1 (TDP1): qHTS in cells in absence of CPT; DT40 Tdp1-/- hTDP1 cells, no CPT, ATP luminescence, 48 h; Potency, µM (highest dose often 46.2 µM), for the others: at the highest dose activity change, negative = growth inhibition, usual class: inhibitors; hit rate 15% among 420,000; AID 686978, 2013; further: potency means the concentration at half of the fitted maximal effect; nearly all actives have a fitted effect of over 55% in size
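DT40 Tdp1-/-;hTDP1 cells, no CPT (DMSO vehicle only), 400 cells/well; compounds pin-transferred; ≥48 hr, 37 °C; CellTiter-Glo 30 min RT dark, luminescence read.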
DT40 TDP1 CPT – growth inhibition of DT40 Tdp1-/-;hTDP1 cells with camptothecin (screen for TDP1 inhibitors); AID 686979; hit rate 12% among 420,000; Potency, µM (highest dose often 46.2 µM), for the others: at the highest dose activity change, negative = growth inhibition, actives largely listed as inhibitors; chicken DT40 Tdp1-/-;hTDP1 cells + 20 nM CPT, ATP luminescence, 48 h; further: potency means the concentration at half of the fitted maximal effect; nearly all actives have a fitted effect of over 55% in size
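Chicken DT40 Tdp1-/- cells stably complemented with human TDP1 were seeded at 400 cells/well in medium containing 20 nM camptothecin, exposed to pin-transferred compounds, and grown at 37 °C for at least 48 hr. Viability was read as ATP luminescence.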
An asterisk follows results filed as active; i = inactive; ? = inconclusive; . = no result shown. Unless noted, the call rests on the fitted dose curve; in most records, active means well fitted curve in the direction sought with a large enough effect; inconclusive means small, poorly fitted or top-dose-only effect, or another doubt; inactive means no such curve, though single readings can be large; an effect the other way counts as inactive or inconclusive. Unless noted, on the % scale 0 is the no-effect control and ±100 the full control effect.

SMILES	IL-1B inflam inh	HT1080 IDH1KD tx	HT1080NT lethal	ELG1 DNA repair	DT40 TDP1 no CPT	DT40 TDP1 CPT
COc1ccc(CNC(=O)c2ccc(Cn3cc(Cl)cn3)o2)cc1	-13	2%	3%	-5%	-16%	7%
COc1ccc(NC(=O)N(C)C[C@H]2OCc3cnnn3CCCC(=O)N([C@@H](C)CO)C[C@H]2C)cc1	17	1%	7%	.	-18%	-16%
COc1ccc(/C=C/C(=O)NNC(=O)c2cc(C)oc2C)cc1	-58*	-11%	-3%	-1%	-18%	22%
Cc1cc([N+](=O)[O-])cc2ncccc12	-7	1%	-4%	5%	-5%	-6%
COc1ccc2nc(-c3ccccc3)[nH]c2c1	10	-24%	-14%	?	?	?
COCCn1c(=O)c(-c2cn(C)c3ccccc23)nc2cnc(Oc3cccc(Cl)c3)nc21	.	.	.	.	-11%	-6%
O=C(N/N=C\c1ccc(CN(Cc2ccc(Cl)cc2)S(=O)(=O)c2ccccc2)o1)C(=O)Nc1ccc(F)cc1	?	3%	0%	3%	15µM*	?
C/C=C(\C)C(=O)OC1[C@@H]2C=C3C4CC(=O)OC(c5ccoc5)[C@]4(C)CCC3[C@@](C)(C2=O)C(C(O)C(=O)OC)C1(C)C (some centres not stated)	.	.	.	.	-3%	11%
CCOc1ccc(N2C(=O)CC(Sc3nccc(C)n3)C2=O)cc1 (configuration not stated)	25	15%	11%	15%	?	?
N#Cc1cccc(C(Br)S(=O)(=O)c2ccccc2)c1 (configuration not stated)	-20	0%	1%	.	?	-27%
NNc1nc2cccnc2n(CCNc2ncc(C(F)(F)F)cc2Cl)c1=O	0	?	-22%	?	?	16µM*
Cc1c(C)c2c(OCC(=O)Nc3cccnc3)cc3c(c2oc1=O)CCC(C)(C)O3	-23	-1%	1%	0%	-25%	-19%
Cc1ccc(C(=O)OCC(=O)N2CCC(C)CC2)cc1S(=O)(=O)N1CCCCC1	i	0%	6%	5%	?	-14%
O=C(c1cccs1)N(Cc1cc2ccccc2[nH]c1=O)c1ccccc1	-16	-2%	15%	-3%	10µM*	13µM*
Cc1cccc(OCCNc2nc3c(c(=O)n(C)c(=O)n3C)n2C)c1	-1	12%	9%	2%	16µM*	16µM*
CN(C)c1ccc(CNC(=O)c2ccc3c(c2)N(C)C(=O)C2CCCCN32)cc1 (configuration not stated)	.	.	.	.	?	18µM*
Cc1ccc(NC(=O)c2ccc(-n3nncc3-c3ccccc3)cc2)cc1	.	.	.	.	16µM*	?
COc1ccc(/C=C/C(=O)c2cc3c(cc2N)OCO3)cc1	0	?	?	?	23µM*	?
O=C1/C(=C\c2ccc([N+](=O)[O-])cc2)CCc2ccccc21	?	-2%	-5%	?	?	-30%
COc1cccc(C(=O)Nc2ccc(-n3nncc3-c3ccc(Br)cc3)cc2)c1OC	.	.	.	.	-17%	-12%
CCc1nc2ccc(C(=O)Nc3cccc(OCC(=O)N(C)C)c3)cn2c1N(CC)CCN(C)C	9	4%	17%	.	9%	10%
COc1ccc(CN(Cc2cccnc2)C(=S)NCCc2ccccc2)cc1OC	-12	1%	-8%	?	6%	-9%
Cc1cc(C)c2oc(C(=O)Nc3sc4c(c3C(=O)NCc3ccco3)CCCC4)cc(=O)c2c1	.	.	.	.	-6%	6%
CC1=C(C(=O)OC(C)C)C(c2cccs2)C(C(=O)OC(C)C)=C(C)N1	-73*	?	?	-30%	12µM*	?
COC(=O)c1ccc(NC(=O)C2C3C=CC(C3)C2C(=O)O)cc1 (configuration not stated)	0	-14%	?	-5%	19%	-6%
SMILES	IL-1B inflam inh	HT1080 IDH1KD tx	HT1080NT lethal	ELG1 DNA repair	DT40 TDP1 no CPT	DT40 TDP1 CPT
Cc1ccc(S(=O)(=O)N2CCN(CC(=O)N3CCCC3)CC2)c(C)c1	-29	-1%	13%	?	-6%	2%
CS(=O)(=O)c1ccc(C(=O)OCC(=O)NC(=O)C2CCCCC2)cc1[N+](=O)[O-]	-60*	?	?	?	?	9.2µM*
Cc1ccc(N(C(=O)CNC(=O)c2ccco2)C(C(=O)NCC2CCCO2)c2ccccc2)cc1C (configuration not stated)	-18	-2%	2%	?	21µM*	-29%
COc1ccc(C(=O)NC(C)c2cccnc2)cc1S(=O)(=O)N(C)Cc1ccccc1 (configuration not stated)	-5	0%	3%	?	?	-18%
C/C(=N\NC(=O)c1ccc([N+](=O)[O-])cc1Cl)c1ccccc1	25	-1%	7%	?	?	?
CCc1nc(C)cn1S(=O)(=O)c1ccc(Br)cc1	-7	-3%	-2%	0%	?	?
COc1ccc2oc(C(=O)N(C)Cc3ccc4c(c3)OCCO4)c(C)c2c1	-5	-2%	0%	16%	?	?
COc1cc(-c2nnc(SCCOc3ccccc3)o2)cc(OC)c1OC	.	.	.	.	16µM*	?
Cc1ccc(S(=O)(=O)N2c3cc(C)ccc3OCC2C(C)(C)C)cc1 (configuration not stated)	6	?	?	-6%	?	?
CC1=C(C(N)=O)C(c2cccc(F)c2)n2nc(SCc3ccccc3)nc2N1 (configuration not stated)	.	.	.	.	6%	8%
C=CCNc1nc(N)c([N+](=O)[O-])c(NCc2ccccc2)n1	29	0%	-11%	15%	-24%	-8%
Cc1cccc(C(C)(C)C)c1OCCCCN1CCCC1	-21	?	-20%	?	23µM*	?
Cc1ccccc1OCCCCn1c(CO)nc2ccccc21	-21	-25%	?	?	10µM*	9.2µM*
Clc1ccccc1CN(Cc1ccccc1)c1ncnc2nc[nH]c12	-84*	?	-29%	-6%	0%	-9%
CCN(CC)S(=O)(=O)c1ccc(NC(=O)c2ccc3c(=O)n4c(nc3c2)CCCCC4)cc1	.	.	.	.	23µM*	23µM*
CC(=O)Nc1cccc(OCC(=O)Nc2cccc(S(=O)(=O)N3CCCC3)c2)c1	11	-2%	-6%	?	21µM*	21µM*
c1coc(CNc2ncnc3c2[nH]c2ccccc23)c1	.	.	.	.	14µM*	13µM*
Cc1cccc(Cn2c(Cc3ccccc3)nc3ccccc32)c1	-9	11%	0%	11%	?	?
